# Screening data as filed in PubChem BioAssay.
# RecA intein inh – Mtb RecA intein splicing inhibitors, primary screen, biochemical, fluorescence, HTS; cell-free RecA intein splicing; hit rate 0.75% among 290,000; AID 2221, 2009; inhibition, % (no concentration beside the values); in the data active = inhibition above about 30%;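 also: 0% = vehicle wells and 100% = reference inhibitor control wells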
# PrPC surface inh – inhibitors of human cell surface prion protein PrPC, primary screen, cell-based, TR-FRET. Major prion protein (Homo sapiens), P04156. TR-FRET read-out. inhibition, % at 13.8 µM. hit rate 0.43% among 370,000; in the data active = inhibition above about 24%; also: 0% = median of the test wells and 100% = reference compound wells
# FBA Mtb inh – Mtb FBA enzyme inhibitors, primary screen, biochemical, fluorescence, strain H37Rv; purified M. tuberculosis FBA, fluorescence read-out; hit rate 2.3% among 360,000; inhibition, % at 1 µM; Fructose-bisphosphate aldolase (Mycobacterium tuberculosis (strain ATCC 25618 / H37Rv)), …; in the data active = inhibition above about 27%;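 also: 0% = vehicle and 100% = reference inhibitor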
# GDH-TPI counter – GDH-TPI coupling enzyme inhibitors, primary screen, artefact control for M. tuberculosis FBA inhibitor project, biochemical, absorbance, full deck. GDH-TPI coupled enzyme counterscreen, NADH absorbance. inhibition, % at 4.8 µM. hit rate 1.2% among 360,000; in the data active = inhibition above about 30%;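 also: 0% = DMSO wells and 100% = wells lacking the enzyme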
# BJeLR lethal – MLPCN primary cell-based screen for lethality selective to Ras in HRASV12 cells; hit rate 0.17% among 300,000; BJeLR (HRASV12) viability, CellTiter-Glo ATP luminescence, 48 h; inhibition, % (concentration not given with the values); in the data active = inhibition above about 50%
# PrPC TRFRET cf – confirmation of inhibitors of cell surface human prion protein, confirmation, cell-based, TR-FRET; AID 743200, 2013; cell surface PrPC level; hit rate 65% among 1,500; inhibition, % at 13.8 µM; shares compounds with PrPC surface inh; in the data active = inhibition above about 25%
# LD9 cytotox – cytotoxicity in LD9 cells, cytotoxicity control for cell surface PrPc inhibitor project, cell-based, luminescence, high throughput; inhibition, % at 13.8 µM; luminescence viability; hit rate 29% among 1,500; shares compounds with PrPC surface inh; in the data active = inhibition above about 9.5%
# Numbers without * were called inactive; / = no result shown. The list is not random: actives were taken first. Their share in the collection is about 4.2%.
SMILES,RecA intein inh,PrPC surface inh,FBA Mtb inh,GDH-TPI counter,BJeLR lethal,PrPC TRFRET cf,LD9 cytotox
COc1ccc(C(=O)Nc2ccccc2C(=O)NC(Cc2ccc(O)cc2)C(=O)NNC(=O)c2ccc(C)cc2)cc1 (stereo unspecified),3,83*,-8,-10,-2,6,-1
Cc1ccc(-c2nc3ccc(C)cn3c2Cc2ccccc2C(F)(F)F)cc1,/,9,5,/,/,/,/
CC(=O)N1c2ccc(S(=O)(=O)N3CCCC(C(=O)Nc4ccc(F)cc4)C3)cc2CC1C (stereo unspecified),1,35*,4,5,14,39*,16*
O=C(Nc1c(-c2ccccc2)nc2ccccn12)c1ccco1,-1,-2,-2,17,-5,/,/
NC(Cc1ccccc1)c1csc(NC(=O)Nc2ccccc2Oc2ccccc2)n1 (stereo unspecified),/,25*,-1,8,/,27*,-1
CC(=O)NC(c1ccc(C(C)C)cc1)c1ccc2cccnc2c1O (stereo unspecified),-1,26*,-6,1,35,28*,22*
COC(=O)C1=C(C)N(Cc2ccc(C(F)(F)F)cc2)C(=NCc2cc(OC)c(OC)c(OC)c2)NC1c1cccc(Cl)c1 (stereo unspecified),/,7,/,/,/,/,/
CNC(=O)N(O)C1N(/N=C/c2ccccc2F)C(=S)SC1(C)C (stereo unspecified),-8,5,-4,15,-1,/,/
CC/C(=N/NC(=O)c1ccc(Br)cc1)c1ccc(OCCN2CCOCC2)cc1,0,5,0,7,3,/,/
Cc1nn(Cc2ccccc2)c2sc(C(=O)NCc3cccnc3)cc12,/,24*,0,-7,-3,14,-1
COc1ccc2c(c1)[nH]c1c(=O)n(/N=C/C3C(C)C=C(C)CC3C)c(=O)[nH]c12 (stereo unspecified),-1,5,6,7,14,/,/
O=C(CSc1nncc2ccccc12)Nc1ccc(F)cc1,12,37*,-2,10,-16,48*,-5
Cc1cnc(NC(=O)c2cc(S(=O)(=O)N(C)C)ccc2N2CCCC2)s1,/,72*,-1,16,/,79*,-8
COC(=O)[C@]12C[C@H](CC(=O)NCCC(C)C)C(=O)N(CCC3=CCCCC3)C1=C[C@H](COCc1ccccc1)O[C@@H]2C,/,-3,/,/,/,/,/
CC(C)CSc1ncccc1-c1nc2ccccc2[nH]1,/,-3,/,/,/,/,/
Cc1ccc2nc3c(cc(C#N)c(=N)n3Cc3cccnc3)c(=O)n2c1,-27,/,/,/,-3,/,/
Cc1ccc(Nc2c(F)cccc2Cl)c(CC(=O)O)c1,/,8,/,/,/,/,/
CC(C)CNc1oc(-c2ccccc2Cl)nc1C#N,3,3,11,14,-9,/,/
CNC(=S)/N=C/NOCc1ccc(Cl)cc1Cl,3,36*,-2,1,3,45*,35*
CC(=C/c1ccccc1)/C=N/Nc1nc(N2CCOCC2)nc(N2CCOCC2)n1,-2,-8,-1,26,5,/,/
CC1=Nc2cc(C(=O)NCC3CCCO3)ccc2Sc2ccc(C)cc21 (stereo unspecified),-2,10,4,23,27,/,/
Cc1ccc(-n2c(-c3ccc(Br)cc3)c[n+]3c2CCc2ccc4cccnc4c2-3)cc1,21,25*,6,-2,77*,31*,46*
NCCCNc1nc(N)c([N+](=O)[O-])c(NC2CCCCC2)n1,-1,66*,-2,21,5,79*,25*
O=c1c2ccccc2nc2n1CCc1c-2[nH]c2ccccc12,/,-6,7,24,/,/,/
CC1CC(C)C(=NNC(N)=O)C(C(O)CC2CCC(=O)NC2=O)C1 (stereo unspecified),/,84*,4,1,/,43*,15*
COC(=O)c1cc(-c2cccc3ccccc23)c(=O)n2c1CCC2,/,0,/,/,/,/,/
COc1ccccc1N1CCN(c2nc3ccccc3nc2C(C#N)C(=O)OC(C)C)CC1 (stereo unspecified),8,25*,-7,6,4,2,6
O=C(NCc1cccnc1)c1c(O)c2cccc3c2n(c1=O)CCC3,18,32*,1,3,7,39*,-7
